# IL1B secr inh: blocks inflammasome-driven IL-1 beta release. THP-1 LPS/ATP IL-1B secretion, AlphaLISA, 16 h; stronger effect = lower value. activity change, % at 57.5 µM. 4.7% of 360,000 active. AID 743279; in the data active means activity change below about -50%; inconclusive means mostly about -30% to -49%
#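 THP-1 cells pretreated 1 hr with compounds (up to 57.5 uM final), then stimulated with LPS (250 ng/mL final) plus ATP (1.25 mM final); secreted IL-1B measured by AlphaLISA after 16 hr, decreased signal indicating inhibition.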
# CtBP-E1A inh: inhibitors of CtBP/E1A interaction; AlphaScreen GST-E1A/His-CtBP binding, 1536-well; stronger effect = lower value; activity change, % (no concentration beside the values); 0.49% of 340,000 active; AID 651724; in the data active means activity change below about -65%; inconclusive means mostly about -30% to -63%
#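 Homogeneous bead-based format: GST-tagged E1A captured on glutathione donor beads, His-tagged CtBP on nickel acceptor beads; compounds precede bead addition by 2 h at 37 °C.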
# TDP1 block: blocks human tyrosyl-DNA phosphodiesterase 1; Potency, µM (series often up to 130 µM), without a hit: at the highest dose activity change, negative = inhibition, usual class: inhibitors; Q9NUW8; 0.28% of 350,000 active; AID 485290; recombinant TDP1, AlphaScreen DNA substrate cleavage; further: potency means the concentration at half of the fitted maximal effect; nearly all actives have a fitted effect of over 40% in size
#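 Steps: enzyme plus compound, 15 min RT; add biotin/phosphotyrosine-FITC oligonucleotide (15 nM final), react 5 min; add donor/acceptor beads (10 ug/ml final), 10 min; read AlphaScreen. Tdp1 at 1 nM final.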
# DT40 TDP1 CPT: DT40-hTDP1 cell growth loss with CPT. chicken DT40 Tdp1-/-;hTDP1 cells + 20 nM CPT, ATP luminescence, 48 h. 12% of 420,000 active. Potency, µM (top dose mostly 46.2 µM), inactives show at the top dose activity change, negative = growth inhibition, actives largely listed as inhibitors; further: potency means the concentration at half of the fitted maximal effect; nearly all actives have a fitted effect of over 55% in size
#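 Cell growth measured by CellTiter-Glo luminescence after a minimum 48 h, 37 C compound exposure with 20 nM CPT in Tdp1-knockout DT40 cells stably expressing hTDP1, seeded 400/well; qHTS titration format.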
# TDP1 cell noCPT: qHTS for Inhibitors of human tyrosyl-DNA phosphodiesterase 1 (TDP1): qHTS in cells in absence of CPT | DT40 Tdp1-/- hTDP1 cells, no CPT, ATP luminescence, 48 h | Potency, µM (top dose mostly 46.2 µM), inactives show at the highest dose activity change, negative = growth inhibition, usual class: inhibitors | 15% of 420,000 active; further: potency means the concentration at half of the fitted maximal effect; nearly all actives have a fitted effect of over 55% in size
#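 Growth kinetics read by CellTiter-Glo luminescence after ≥48 hr at 37 °C. Cells: DT40 Tdp1-/- stably carrying human TDP1, 400 per well, compound exposure in the absence of CPT (DMSO vehicle).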
# Six1-Eya2 inh: blocks human Six1 binding to Eya2; Q15475+O00167; AlphaScreen GST-Six1/His-Eya2 binding, biochemical; stronger effect = lower value; activity change, % (no concentration beside the values); 0.56% of 360,000 active; AID 651725; in the data active means activity change below about -65%; inconclusive means mostly about -30% to -63%
#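 AlphaScreen luminescence read after one hour at 37 °C in darkness. Pin-transferred compounds met GST-Six1 and His-Eya2 protein (5X stock 250 nM/500 nM) plus glutathione donor and Ni-chelate acceptor beads (5X, 50 ug/mL).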
# The depositor's hits bear a star; ? = inconclusive; / = no result shown; ! = not confirmed by another sample; [ ] = another dose, or the depositor's remark. In the library only some 18% were active in any assay of this set; here they are far more common. Unless noted, the call rests on the fitted dose curve; in most records, active means well fitted curve in the direction sought with a large enough effect; inconclusive means small, poorly fitted or top-dose-only effect, or another doubt; inactive means no such curve, though single readings can be large; an effect the other way counts as inactive or inconclusive. On the % scale 0 is the no-effect control and ±100 the full control effect.
SMILES,IL1B secr inh,CtBP-E1A inh,TDP1 block,DT40 TDP1 CPT,TDP1 cell noCPT,Six1-Eya2 inh
CCOc1ccccc1N=CC1=C(O)CC(c2ccccc2)CC1=O (stereo not given),20.0,9.8,-3.6%,?,?,-3.5
Cc1ccc2ccc(C(Nc3ccccc3)c3ccccc3)c(O)c2n1 (stereo not given),46.7,-23.1,/,10.3µM*,6.51µM*,-18.1
Cc1ccc(S(=O)(=O)N2CCOCC2)cc1NC(=O)COC(=O)/C=C/c1ccco1,0.0,/,28.2µM*,-17.4%,?,-2.1
C[C@@H]([C@H](O)c1ccccc1)N(C)C(=S)Nc1ccccc1,15.4,-2.2,/,13.8%,23.9%,-0.7
O=C(Nc1ccc2c(c1)OCCO2)C(C1CC1)n1c(=O)c(-c2ccccc2)nc2ccccc21 (stereo not given),-24.7,-17.9,/,-27.7%,?,-5.7
O=C(Cn1c(=O)n(CCCS(=O)(=O)C2CCCCC2)c(=O)c2ccccc21)Nc1ccccc1C(F)(F)F,/,/,0.0%,-17.5%,?,/
C=CCNCCCOc1ccc(Cl)cc1Br,?,6.3,-4.5%,?,?,3.9
O=S1(=O)CCO[C@H]2Cc3ccccc3[C@H]2N1Cc1ccccc1F,-19.9,-11.1,/,23.1µM*!,?,-5.6
OCCNc1nc(NCCC2=CCCCC2)nc(N2CCOCC2)n1,-4.5,-0.2,1.9%,20.6µM*,20.6µM*,5.6
O=C(c1cccc(S(=O)(=O)Nc2ccc(Br)cc2)c1)N1CCC1,8.3,5.1,4.6%,-23.6%,-14.5%,2.0
COc1ccc(OCC(=O)NCCCn2ccnc2)cc1,15.7,2.5,/,12.3%,-2.0%,-2.7
O=C1C2=C(Nc3ccccc3SC2c2c(F)cccc2Cl)c2ccccc21 (stereo not given),/,/,7.0%,14.6µM*,?,/
COc1ccc(N2CCN(CCCNC(=O)c3ccc4nc(Cc5ccccc5)oc4c3)CC2)cc1,/,/,10.1%,6.51µM*,6.51µM*,/
N#CC(c1ccccn1)c1ncc(C(F)(F)F)cc1Cl (stereo not given),-11.5,0.0,0.0%,8.0%,-6.2%,0.7
O=C(O)C1=C[C@H](c2ccccc2)C[C@H](OCc2ccc(CO)cc2)O1,7.0,-1.2,6.4%,-1.0%,-4.5%,3.6
Cc1nc(OCC(C)C)c2sc3nc4c(cc3c2n1)COC(C)(C)C4,-26.1,-7.8,/,?,20.6µM*,2.4
N#C/C(=C\C1CC=CCC1)c1nc2ccccc2[nH]1 (stereo not given),-51.7*,-7.2,7.3%,-13.2%,?,-0.4
Cc1ccc(-c2[nH]c(-c3ccc(C(=O)O)cc3)nc2-c2ccccc2)cc1,47.8,18.2,5.8%,-11.1%,-17.8%,-19.6
Clc1ccc(-n2ncc3c(N4CCCCCC4)ncnc32)cc1,-6.1,-1.0,-1.1%,?,?,0.8
Cc1c2ccccc2cc[n+]1C,/,/,/,-6.2%,-15.9%,/
CC1C=C[C@@H]2[C@H](C1)C(=O)N(Cc1ccccc1)[C@H]2c1ccccc1Br (stereo not given in full),/,/,-1.0%,/,/,/
COc1ccc(OC)c(CCNC(=O)Cn2cccc2C(=O)c2ccccc2C)c1,0.0,7.7,0.0%,?,8.2µM*,-13.0
COc1ccccc1N1CCN(c2cc(=O)n(-c3ccccc3Cl)c(=O)[nH]2)CC1,28.0,4.2,-6.1%,-21.4%,-15.8%,1.8
COc1ccc2c(c1)CC(C(=O)NCCCN1CCN(c3ccc(F)cc3)CC1)CO2 (stereo not given),/,/,6.5%,20.6µM*,25.9µM*,/
Cc1ccc(-c2cc3c(n2-c2ccc(F)cc2)CC(C)(C)CC3=O)cc1,/,/,6.9%,16.4µM*,18.4µM*,/
SMILES,IL1B secr inh,CtBP-E1A inh,TDP1 block,DT40 TDP1 CPT,TDP1 cell noCPT,Six1-Eya2 inh
CC[C@]12CCCN3CCc4c(n(c5ccccc45)C(=O)C1)[C@@H]32,16.2,-5.2,/,5.6%,6.51µM*,-10.9
Cc1ccc(-n2cc(C(=O)c3ccc(N4CCN(C)CC4)cc3)nn2)cc1Cl,4.8,6.2,-0.6%,0.0%,20.3%,0.9
c1ccc(OCc2nc3ccccc3[nH]2)cc1,10.2,2.4,-3.4%,?,-22.8%,3.1
CN1CCN(C(=O)/C(=C/c2cn(S(=O)(=O)N(C)C)c3ccccc23)NC(=O)c2ccccc2F)CC1,-27.4,/,3.6%,-25.3%,?,2.3
CCCN(Cc1cccs1)C(=O)Nc1cc(C)ccc1OC,/,/,2.9%,?,16.4µM*,/
Cc1csc(NC(=O)c2ccccc2)n1,-6.6,/,/,-1.3%,-22.1%,5.6
Oc1c(CN2CCCC(C(F)(F)F)C2)cc(Cl)c2ccccc12 (stereo not given),-25.2,1.8,/,18.4µM*,?,-3.6
CN(Cc1ccccc1)c1ccc2cc(S(=O)(=O)N3CCCCC3)ccc2n1,/,/,5.3%,10.3µM*,9.2µM*,/
Cc1ccc(CNC(=O)Cn2cc(S(=O)(=O)Cc3ccccc3Cl)c3ccccc32)cc1,/,/,6.2%,18.4µM*,14.6µM*,/
O=C(NCc1csc(-c2cccs2)n1)Nc1ccc(F)cc1F,-7.6,/,0.0%,?,11.6µM*,-0.7
Cc1cccc(C(=O)Nc2ccccc2C(=O)OCc2c(C)noc2C)c1,-57.2*,13.6,-7.7%,-15.7%,?,11.8
CCCCOC(=O)C(C)Oc1ccc(=O)n(-c2ccccc2)n1 (stereo not given),48.1,1.4,5.2%,-7.6%,?,11.4
Cc1nc(=S)c2c([nH]1)-c1ccccc1CC21CCCCC1,0.6,-1.5,7.1%,20.6µM*,18.4µM*,-2.5
NS(=O)(=O)c1ccc(N2CCN(CCOc3ccc(Cl)cc3)CC2)nc1,-10.9,-12.2,8.3%,?,14.6µM*,0.7
FC(F)(F)c1cc(CN2CC3(CCNCC3)C2)cc(C(F)(F)F)c1,/,/,/,18.4µM*,7.31µM*,/
CCN1CCN(c2cc(=O)n(Cc3ccc(F)cc3)c(=O)[nH]2)CC1,15.9,/,-10.4%,0.6%,1.7%,2.2
CC(=O)C(Cl)C(=O)Nc1ccccc1 (stereo not given),-85.6*,2.8,-7.7%,2.59µM*,4.11µM*,-1.9
Cc1cccc(/C=N/NC(=O)c2c(-c3ccccc3)noc2C)c1O,134.7,?,1.4%,18.4µM*,2.91µM*,-19.5

# Screens deposited in PubChem BioAssay by National Center for Advancing Translational Sciences (NCATS).
